Results filed as inconclusive are left out. Activity calls are given as the source filed them. Calls come from the whole dose curve; as a rule, active = well fitted curve in the direction sought with a large enough effect; inconclusive = small, poorly fitted or top-dose-only effect, or another doubt; inactive = no such curve, though single readings can be large or run the other way.
The compounds below were run against Glucagon-like peptide 1 receptor (Homo sapiens) (UniProt P43220) (assay: qHTS of GLP-1 Receptor Agonists: LOPAC Validation (AID 624148;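 note: luminescence from a luciferase reporter switched on by cAMP; higher luminescence signal means agonism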)). Conditions: GLP-1R agonist cell assay; series mostly up to 46.1 µM.
Glucagon-like peptide 1 receptor (Homo sapiens), sequence (P43220 whole entry, looked up): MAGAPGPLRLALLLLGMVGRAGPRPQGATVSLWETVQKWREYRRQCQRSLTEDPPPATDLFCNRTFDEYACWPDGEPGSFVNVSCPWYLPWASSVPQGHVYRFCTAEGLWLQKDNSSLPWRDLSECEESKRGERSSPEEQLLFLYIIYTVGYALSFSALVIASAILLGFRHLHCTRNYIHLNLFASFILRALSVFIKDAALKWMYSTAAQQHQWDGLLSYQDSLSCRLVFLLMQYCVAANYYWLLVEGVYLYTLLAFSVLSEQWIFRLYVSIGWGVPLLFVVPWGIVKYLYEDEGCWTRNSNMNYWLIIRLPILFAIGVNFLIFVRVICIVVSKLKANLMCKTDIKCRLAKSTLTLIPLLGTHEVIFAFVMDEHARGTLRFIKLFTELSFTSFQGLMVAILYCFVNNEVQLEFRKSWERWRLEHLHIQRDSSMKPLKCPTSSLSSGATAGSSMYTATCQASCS
Excerpt: The overall goal of this project was to develop a novel assay for discovering small molecule ligands for class B1 G protein-coupled receptors (GPCRs). Very few agonists (or inverse agonists) with generally weak activity for this entire group of physiologically important receptors are known to date. To establish proof-of-principle that this critical bottleneck can be overcome with a suitable screening approach, our studies focused on the class B1 receptor for glucagon-like peptide-1 (GLP-1R), a potential therapeutic target for diabetes and neurodegenerative disease.
The assay was developed in a "mix and measure" format using a cell-based functional readout. Toward this goal, stably transfected HEK293 cell clones were established that co-express (i) a cAMP-responsive luciferase reporter gene, and (ii) GLP-1Rs that upon ligand interaction either stimulate (agonists) or inhibit (inverse agonists) luciferase activity. In different cell lines to be used for screening, expressed GLP-1Rs are specifically optimized for high sensitivity detection of either weak agonists (hypersensitive receptor) or inverse agonists (constitutively active receptor mutant). In addition, control cell lines were developed that express either the cAMP-responsive reporter gene without recombinant GLP-1Rs (enabling initial exclusion of GLP-1R independent effects of candidate probes), or the reporter gene together with wild type GLP-1Rs (for confirmation of probe activity at this receptor), or the reporter gene in combination with the constitutively active orphan receptor GPR119 (enabling initial exclusion of GLP-1R independent inhibitory effects of candidate inverse agonists).
To that end, this assay was optimized for 1536-well format and screened against the MLSMR.
NIH Molecular Libraries Probe Production Network [MLPCN]
NIH Chemical Genomics Center [NCGC]
PI Name: Martin Beinborn, Tufts Medical Center
In a white solid 1536-well plate, 6 uL of cells are dispensed in DMEM without phenol red, 10% Nu serum, and 1% pen-strep medium. The plates are then incubated for 12 hours at 37 deg C at 5% CO2 before 23 nL of compounds are added. After a 4-6 hr incubation at37 deg C and 5% CO2, 3 uL of detection reagent are added and after a 12 min incubation at RT, a luminescent read is obtained on the ViewLux.
`COc1ccc(OC)c(C(O)C(C)N)c1` (stereo not given) was tested, and the outcome was “inactive”. For `C/C(O)=C(\C#N)C(=O)Nc1cc(Br)ccc1Br`, the outcome was “inactive”. In the case of `CC(C)[C@@]1(NC(=O)[C@@H]2C[C@@H]3c4cccc5[nH]cc(c45)C[C@H]3N(C)C2)O[C@@]2(O)[C@@H]3CCCN3C(=O)[C@H](Cc3ccccc3)N2C1=O`, the outcome is reported as “inactive”. `NCCc1ccc(S(=O)(=O)F)cc1` was tested, and the outcome was “inactive”. For `Clc1ccc(N2CC3CCC(C2)N3)nn1`, the outcome was “inactive”. For `CCCN(CCC)CCc1c[nH]c2ccc(C(N)=O)cc12`, the outcome was “inactive”. With `O=[N+]([O-])c1ccc2nc(N3CCNCC3)ccc2c1` the outcome was “inactive”. For `NC(=O)c1cc(N2CC2)c([N+](=O)[O-])cc1[N+](=O)[O-]`, the outcome was “inactive”. `C[C@H](Cc1ccc2c(c1)OC(C(=O)O)(C(=O)O)O2)NC[C@H](O)c1cccc(Cl)c1` was tested, and the outcome was “inactive”. For `CN(N=O)c1cc(O)ccc1O`, the outcome was “inactive”. With `O=c1c2ccccc2[se]n1-c1ccccc1` the outcome was “inactive”. In the case of `CC(=O)OCC1=C(C(=O)O)N2C(=O)[C@@H](NC(=O)CCC[C@@H](N)C(=O)O)[C@H]2SC1`, the outcome is reported as “inactive”. With `NC(=O)COc1c(F)cc(SCCNS(=O)(=O)c2ccccc2)cc1F` the outcome was “inactive”. For `CCCN(CCC)C1CCc2cccc(O)c2C1` (stereo not given), the outcome was “inactive”. In the case of `COc1cc(CC(C)N)c(OC)cc1I` (stereo not given), the outcome is reported as “inactive”. For `CC(C)(O)[C@@H]1C2OC(=O)[C@@H]1[C@]1(O)C[C@H]3O[C@]34C(=O)O[C@H]2[C@]14C` (tested in a mixture with another compound), the outcome was “inactive”. For `CP(=O)(O)C1=CCNCC1`, the outcome was “inactive”. For `CCCCCCC(C)(C)c1ccc([C@@H]2C[C@H](O)CC[C@H]2CCCO)c(O)c1`, the outcome was “inactive”. `N[C@@]1(C(=O)O)CC[C@@H](C(=O)O)C1` was tested, and the outcome was “inactive”. For `NC(=O)c1ccc(OCC(O)CN2CC=C(c3ccc(F)cc3)CC2)cc1` (stereo not given), the outcome was “inactive”. In the case of `NNC(=O)c1ccc(O)cc1`, the outcome is reported as “inactive”. For `C[N+]1(C)CCN(c2ccccc2)CC1`, the outcome was “inactive”. In the case of `COC(=O)N1CCN(C(=O)Cc2ccc(Cl)c(Cl)c2)C(CN2CCCC2)C1` (stereo not given), the outcome is reported as “inactive”. `Oc1ccc2c3c1O[C@H]1c4oc5ccccc5c4C[C@@]4(O)C(C2)N(CC2CC2)CCC314` (stereo not given in full) was tested, and the outcome was “inactive”. For `Clc1cc(I)cc(Cl)c1NC1=NCCN1`, the outcome was “inactive”. `N=C(N)c1ccc(CS(=O)(=O)F)cc1` was tested, and the outcome was “inactive”. `NC(N)=NOCC[C@H](N)C(=O)O` was tested, and the outcome was “inactive”. With `C=CCN1CCC23c4c5ccc(O)c4O[C@H]2C(=O)CC[C@@]3(O)C1C5` (stereo not given in full) the outcome was “inactive”. For `C=CCN1C[C@@H](C)N([C@H](c2ccc(C(=O)N(CC)CC)cc2)c2cccc(OC)c2)C[C@@H]1C`, the outcome was “inactive”. `C[N+](C)(C)CC#CCN1CCCC1=O` was tested, and the outcome was “inactive”. For `N[C@@H](Cn1ccc(=O)[nH]c1=O)C(=O)O`, the outcome was “inactive”. With `O=[N+]([O-])/C=C/c1ccc2c(c1)OCO2` the outcome was “inactive”. `CNc1ccc2oc(C[C@H]3O[C@@]4(CC[C@H]3C)O[C@H]([C@H](C)C(=O)c3ccc[nH]3)[C@H](C)C[C@H]4C)nc2c1C(=O)O` was tested, and the outcome was “inactive”. In the case of `C=CCN1CCc2cccc3c2[C@H]1Cc1ccc(O)c(O)c1-3`, the outcome is reported as “inactive”. `CC(N)c1cccc(Cl)c1Cl` (stereo not given) was tested, and the outcome was “inactive”. In the case of `C[C@@H]1O[C@@H](O[C@H]2C[C@@H](O)[C@]3(CO)[C@@H]4C(CC[C@]3(O)C2)[C@@]2(O)CC[C@H]([C@@H]3COC(=O)C3)[C@@]2(C)C[C@H]4O)[C@H](O)[C@H](O)[C@H]1O` (stereo not given in full), the outcome is reported as “inactive”. `OCc1cnc[nH]1` was tested, and the outcome was “inactive”. In the case of `CCCN(CCC)CCc1ccc(O)c(O)c1`, the outcome is reported as “inactive”. In the case of `CCCn1c(C)c(C(=O)c2ccc3ccccc3c2)c2ccccc21`, the outcome is reported as “inactive”. `Cc1o[nH]c(=O)c1CC(N)C(=O)O` (stereo not given) was tested, and the outcome was “inactive”.

Reference: PubChem BioAssay (NCATS)
